Screen size: about 5,500 compounds; about 2,000 (36%) were called active. About 18% were inconclusive and are not listed. Cut-off read from the data, not from the text of the source: active = normalized growth mostly below about 0.91 (no sharp cut-off); inconclusive = no clear call, values can overlap the other calls; inactive = mostly above about 0.92. This is one part of the list.
Test: chemical genetic growth profiling, strain panel (AID 1159580);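 note: tested at 20 µM; growth read once vehicle control cultures reached saturation at 30 °C; 1 = growth at the plate median or of vehicle wells; lower values mean less growth of the strain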
Conditions: S. cerevisiae deletion strains, growth OD

Measured: normalized growth

O=C(O)C1CN(CCCP(=O)(O)O)CCN1 (stereo unspecified)
inactive: locus YAL040C, strain CLN3, hits give low values 0.977 | locus YCL061C, strain MRC1 (second series), hits give low values 0.994 | locus YDR363W, strain ESC2, hits give low values 0.965 | locus YER002W, strain NOP16, hits give low values 0.975 | locus YGR078C, strain PAC10, hits give low values 0.966 | locus YGR229C, strain SMI1, hits give low values 0.967 | locus YJR075W, strain HOC1, hits give low values 0.987 | locus YNL128W, strain TEP1, hits give low values 1.02 | locus YNL175C, strain NOP13, hits give low values 0.974 | locus YNL197C, strain WHI3, hits give low values 0.99 | locus YNL224C, strain SQS1, hits give low values 0.991 | locus YOR083W, strain WHI5 (second series), hits give low values 1.04 | locus YPL055C, strain LGE1, hits give low values 0.951 | locus YPL241C, strain CIN2, hits give low values 0.984

COc1ccc(-c2cc(=O)c3c(O)c(OC)c(OC)c(OC)c3o2)cc1
inactive: locus YAL021C, strain ccr4, hits give low values 0.987 | locus YAL026C, strain drs2, hits give low values 0.988 | locus YAL030W, strain snc1, hits give low values 1 | locus YBL061C, strain skt5, hits give low values 0.99 | locus YBR009C, strain hhf1, hits give low values 0.995 | locus YBR023C, strain chs3, hits give low values 0.993 | locus YBR171W, strain sec66, hits give low values 0.999 | locus YBR231C, strain swc5, hits give low values 0.986 | locus YBR279W, strain paf1, hits give low values 0.999 | locus YCL011C, strain gbp2, hits give low values 0.987 | locus YCL016C, strain dcc1, hits give low values 0.968 | locus YCL069W, strain vba3, hits give low values 0.983 | locus YCR088W, strain abp1, hits give low values 0.996 | locus YDL005C, strain med2, hits give low values 0.986 | locus YDL040C, strain nat1, hits give low values 0.993 | locus YDR001C, strain nth1, hits give low values 0.992 | locus YDR069C, strain doa4, hits give low values 0.976 | locus YDR137W, strain rgp1, hits give low values 1 | locus YDR159W, strain sac3, hits give low values 1 | locus YDR195W, strain ref2 0.953 | locus YDR297W, strain sur2, hits give low values 0.987 | locus YDR334W, strain swr1, hits give low values 0.977 | locus YDR335W, strain msn5, hits give low values 0.995 | locus YDR392W, strain spt3, hits give low values 0.991 | locus YEL003W, strain gim4, hits give low values 0.984 | locus YEL037C, strain rad23, hits give low values 0.992 | locus YEL061C, strain CIN8 (second series), hits give low values 0.998 | locus YER015W, strain faa2, hits give low values 0.989 | locus YER016W, strain bim1, hits give low values 0.998 | locus YER111C, strain swi4, hits give low values 0.997 | locus YER155C, strain BEM2 (second series), hits give low values 0.978 | locus YFR010W, strain ubp6, hits give low values 1 | locus YGL167C, strain pmr1, hits give low values 0.995 | locus YGL173C, strain kem1, hits give low values 1.02 | locus YGL227W, strain vid30, hits give low values 1 | locus YGL240W, strain doc1, hits give low values 1 | locus YGL253W, strain hxk2, hits give low values 1 | locus YHR013C, strain ard1, hits give low values 0.971 | locus YHR027C, strain rpn1, hits give low values 0.964 | locus YHR142W, strain chs7, hits give low values 0.986 | locus YJL092W, strain hpr5, hits give low values 0.99 | locus YJL095W, strain BCK1 (second series), hits give low values 1 | locus YJL115W, strain asf1, hits give low values 0.979 | locus YJL129C, strain trk1, hits give low values 0.979 | locus YJL154C, strain vps35, hits give low values 0.988 | locus YJL164C, strain tpk1, hits give low values 1.01 | locus YJL166W, strain qcr8, hits give low values 0.998 | locus YJL187C, strain SWE1, hits give low values 0.995 | locus YKL160W, strain elf1, hits give low values 0.972 | locus YKR026C, strain gcn3, hits give low values 1.01 | locus YKR091W, strain srl3, hits give low values 0.994 | locus YLL001W, strain dnm1, hits give low values 0.999 | locus YLL026W, hits give low values 0.983 | locus YLL041C, strain sdh2, hits give low values 0.982 | locus YLR027C, strain aat2, hits give low values 0.991 | locus YLR221C, strain rsa3, hits give low values 0.992 | locus YLR258W, strain gsy2, hits give low values 0.982 | locus YLR262C, strain YPT6 (second series), hits give low values 1 | locus YLR320W, strain mms22, hits give low values 1 | locus YLR342W, strain FKS1, hits give low values 0.99 | locus YLR357W, strain rsc2, hits give low values 0.97 | locus YLR370C, strain arc18, hits give low values 0.983 | locus YLR384C, strain iki3, hits give low values 0.99 | locus YML120C, strain ndi1, hits give low values 0.992 | locus YMR058W, strain fet3, hits give low values 0.976 | locus YMR125W, strain sto1, hits give low values 0.974 | locus YMR129W, hits give low values 0.989 | locus YMR205C, strain PFK2, hits give low values 0.997 | locus YMR231W, strain pep5, hits give low values 1.01 | locus YNL071W, strain lat1, hits give low values 1 | locus YNL209W, strain ssb2, hits give low values 0.984 | locus YNL248C, strain rpa49, hits give low values 0.969 | locus YNL322C, strain KRE1 (second series), hits give low values 1.01 | locus YNR049C, strain mso1, hits give low values 0.984 | locus YOR001W, strain rrp6, hits give low values 0.998 | locus YOR070C, strain gyp1, hits give low values 0.99 | locus YOR080W, strain dia2, hits give low values 0.984 | locus YOR083W, strain WHI5, hits give low values 0.993 | locus YOR106W, strain vam3, hits give low values 0.955 | locus YOR265W, strain rbl2, hits give low values 0.983 | locus YOR270C, strain vph1, hits give low values 1.01 | locus YOR290C, strain snf2, hits give low values 0.955 | locus YPL051W, strain arl3, hits give low values 0.981 | locus YPL078C, strain atp4, hits give low values 0.991 | locus YPL106C, strain sse1, hits give low values 0.981 | locus YPL240C, strain hsp82, hits give low values 0.99

N#CCCCCOc1ccc2c(=O)cc(-c3ccccc3)oc2c1
inactive: locus YAR019C, strain CDC15, hits give low values 0.99 | locus YBL105C, strain PKC1, hits give low values 0.978 | locus YBR135W, strain CKS1, hits give low values 0.977 | locus YBR136W, strain MEC1, hits give low values 0.977 | locus YBR160W, strain CDC28, hits give low values 0.977 | locus YDL017W, strain CDC7, hits give low values 0.988 | locus YDL028C, strain MPS1, hits give low values 0.981 | locus YDL101C, strain DUN1, hits give low values 0.972 | locus YDL108W, strain KIN28, hits give low values 0.977 | locus YDL132W, strain cdc53, hits give low values 0.971 | locus YDL214C, strain PRR2, hits give low values 0.946 | locus YDR052C, strain DBF4, hits give low values 0.989 | locus YDR054C, strain cdc34, hits give low values 0.988 | locus YDR226W, strain ADK1, hits give low values 0.977 | locus YDR477W, strain SNF1, hits give low values 0.959 | locus YER123W, strain YCK3, hits give low values 0.954 | locus YER133W, strain GLC7, hits give low values 0.972 | locus YFL009W, strain cdc4, hits give low values 0.979 | locus YFL029C, strain CAK1, hits give low values 0.989 | locus YFR003C, strain YPI1, hits give low values 0.981 | locus YFR019W, strain FAB1, hits give low values 0.961 | locus YFR028C, strain CDC14, hits give low values 0.974 | locus YGR040W, strain KSS1, hits give low values 0.94 | locus YGR052W, strain FMP48, hits give low values 0.972 | locus YGR092W, strain DBF2, hits give low values 0.938 | locus YHR030C, strain SLT2, hits give low values 1.08 | locus YHR079C, strain IRE1, hits give low values 1.08 | locus YHR082C, strain KSP1, hits give low values 1.07 | locus YHR205W, strain SCH9, hits give low values 0.976 | locus YIL147C, strain SLN1, hits give low values 0.974 | locus YJL095W, strain BCK1, hits give low values 0.933 | locus YJL128C, strain PBS2, hits give low values 0.938 | locus YJL157C, strain FAR1, hits give low values 0.971 | locus YJR016C, strain ILV3, hits give low values 0.967 | locus YJR066W, strain TOR1 (second series), hits give low values 0.914 | locus YJR066W, strain TOR1, hits give low values 1.04 | locus YKL048C, strain ELM1, hits give low values 0.966 | locus YKL067W, strain YNK1, hits give low values 0.956 | locus YKL101W, strain HSL1, hits give low values 0.936 | locus YKL193C, strain SDS22, hits give low values 0.969 | locus YKL203C, strain TOR2, hits give low values 1.01 | locus YLR113W, strain HOG1, hits give low values 0.955 | locus YLR133W, strain CKI1, hits give low values 0.965 | locus YLR403W, strain SFP1, hits give low values 0.921 | locus YML070W, strain DAK1, hits give low values 0.956 | locus YMR001C, strain CDC5, hits give low values 0.978 | locus YMR205C, strain PFK2 (second series), hits give low values 0.967 | locus YMR277W, strain FCP1, hits give low values 0.976 | locus YNL006W, strain LST8, hits give low values 0.987 | locus YNL020C, strain ARK1, hits give low values 0.956 | locus YNL161W, strain CBK1, hits give low values 0.98 | locus YNL183C, strain NPR1, hits give low values 1.02 | locus YNL207W, strain RIO2, hits give low values 0.965 | locus YNL222W, strain SSU72, hits give low values 0.982 | locus YNL307C, strain MCK1 (second series), hits give low values 0.927 | locus YOL078W, strain AVO1, hits give low values 0.972 | locus YOL136C, strain PFK27, hits give low values 0.919 | locus YOR061W, strain CKA2, hits give low values 0.961 | locus YOR119C, strain RIO1, hits give low values 1.01 | locus YOR231W, strain MKK1, hits give low values 0.964 | locus YOR329C, strain SCD5, hits give low values 0.984 | locus YPL031C, strain PHO85, hits give low values 0.968 | locus YPL153C, strain RAD53, hits give low values 0.953 | locus YPL204W, strain HRR25, hits give low values 0.943 | locus YPL209C, strain IPL1, hits give low values 0.982 | locus YPR025C, strain CCL1, hits give low values 0.982 | locus YPR106W, strain ISR1, hits give low values 0.983 | locus YPR111W, strain DBF20, hits give low values 0.961 | strain NNK1, hits give low values 0.975 | strain TSCII, hits give low values 0.976
active: locus YPL256C, strain CLN2, hits give low values 1.15 [resistant]

Reference: PubChem BioAssay AID1159580 (chemical genetic matrix, 2015)
